Data: PubChem BioAssay
Entries with a potency or affinity are not part of this list. Inconclusive results are not listed. A number with no mark means an inactive call. The rule behind the calls is not given here.

assay: non-specific cell cytotoxicity, dose response, cytotoxicity control for PAX8 inhibitor project, plate reader, dry powder samples (AID 743021); settings: cell line, non-specific cytotoxicity counter-screen; series mostly up to 35 µM; activity change, negative = cytotoxicity: at the top concentration

| SMILES | activity change, negative = cytotoxicity |
| --- | --- |
| C[C@H](CO)N1C[C@H](C)[C@@H](CN(C)Cc2ccc(Cl)c(Cl)c2)Oc2ccc(NC(=O)Nc3ccc(C(F)(F)F)cc3)cc2CC1=O | -8.99% |
| O=C(C[C@@H]1CC[C@@H]2[C@H](COC[C@H](O)CN2Cc2ccc3c(c2)OCO3)O1)Nc1ccc(-c2ccccc2)cc1 | -8.81% |
| COc1cccc(-c2ccc([C@H]3[C@@H](CO)N(C(=O)c4ccccn4)[C@H]3C#N)cc2)c1 | -71.8% |
| C[C@@H]1CCCCO[C@@H](CN(C)Cc2ccc(C(F)(F)F)cc2)[C@H](C)CN([C@H](C)CO)C(=O)c2cc(NC(=O)c3ccccc3)ccc2O1 | -9.21% |
| COc1ccc(NC(=O)N2CCCCN3[C@H](CO)[C@H](c4ccc(C#Cc5ccccc5)cc4)[C@H]3C2)cc1 | -21.8% |
| C[C@H]1CCCCO[C@H](CN(C)C(=O)Nc2ccc(C(F)(F)F)cc2)[C@@H](C)CN([C@@H](C)CO)C(=O)c2cc(NS(=O)(=O)c3ccccc3)ccc2O1 | -22.6% |
| C[C@@H]1CN([C@@H](C)CO)C(=O)c2cc(NC(=O)Cc3ccccc3)ccc2O[C@@H](C)CCCCO[C@@H]1CN(C)Cc1ccc(C(F)(F)F)cc1 | -24.7% |
| C[C@@H]1CN([C@@H](C)CO)C(=O)Cc2cc(NC(=O)C3CCCCC3)ccc2O[C@H]1CN(C)Cc1ccc(Cl)c(Cl)c1 | -12.7% |
| C[C@@H]1CN([C@H](C)CO)C(=O)c2cc(NS(=O)(=O)c3ccccc3)ccc2O[C@@H](C)CCCCO[C@@H]1CN(C)Cc1ccc(Cl)c(Cl)c1 | -26.6% |
| C[C@@H]1CN([C@H](C)CO)C(=O)c2cc(NC(=O)Nc3ccc(C(F)(F)F)cc3)ccc2O[C@@H](C)CCCCO[C@H]1CN(C)C(=O)Nc1ccc(C(F)(F)F)cc1 | -14.7% |
| Cc1cccc(S(=O)(=O)N2CC[C@@H]3[C@H](CO)N(C)c4ccc(C#Cc5ccc(F)cc5)cc4[C@@H]32)c1 | -17.6% [at 16 µM] |
| O=C(C[C@H]1CC[C@@H]2[C@H](COC[C@H](O)CN2S(=O)(=O)c2cccc(F)c2)O1)Nc1ccc(-c2ccccc2)cc1 | -13.5% |
| C[C@H]1CCCCO[C@H](CN(C)C(=O)Nc2cccc3ccccc23)[C@@H](C)CN([C@@H](C)CO)C(=O)c2cc(NS(=O)(=O)c3ccc(F)cc3)ccc2O1 | -5.37% |
| C[C@H]1CN([C@@H](C)CO)C(=O)c2c(c3ccccc3n2C)-c2ccccc2CO[C@@H]1CN(C)Cc1cccc(C(F)(F)F)c1 | -8.45% |
| CN(C[C@H]1N[C@@H](CO)[C@@H]1c1ccc(-c2cccc(F)c2)cc1)S(C)(=O)=O | -17.4% |
| C[C@@H]1CN([C@@H](C)CO)C(=O)Cc2cc(NS(=O)(=O)c3ccc(Cl)cc3)ccc2O[C@H]1CN(C)Cc1ccc(Cl)c(Cl)c1 | -11% |
| Cc1ccccc1-c1ccc([C@@H]2[C@@H](CO)N3CCCCN(C(=O)NC4CCCC4)C[C@H]23)cc1 | -23.7% |
| Cc1ccc(S(=O)(=O)Nc2ccc3c(c2)C(=O)N([C@H](C)CO)C[C@@H](C)[C@H](CN(C)S(=O)(=O)c2ccc(C)cc2)OCCCC[C@H](C)O3)cc1 | -19.3% |
| C[C@@H]1CCCCO[C@@H](CN(C)Cc2ccc(Cl)c(Cl)c2)[C@H](C)CN([C@H](C)CO)C(=O)c2cc(NS(=O)(=O)c3ccc(Cl)cc3)ccc2O1 | -8.66% |
| COc1ccc(S(=O)(=O)Nc2ccc3c(c2)C(=O)N([C@H](C)CO)C[C@H](C)[C@@H](CN(C)S(=O)(=O)c2ccc(F)cc2)OCCCC[C@H](C)O3)cc1 | -15.6% |
| C[C@@H]1CCCCO[C@@H](CN(C)C(=O)Nc2ccc(F)cc2)[C@H](C)CN([C@H](C)CO)C(=O)c2cc(NS(=O)(=O)c3ccc(Cl)cc3)ccc2O1 | -0.317% |
| C[C@@H]1CCCCO[C@@H](CN(C)Cc2ccc(C(F)(F)F)cc2)[C@H](C)CN([C@@H](C)CO)C(=O)c2cc(NS(=O)(=O)c3ccc(F)cc3)ccc2O1 | -4.69% |
| C[C@H](CO)N1C[C@H](C)[C@H](CN(C)S(=O)(=O)c2ccc(F)cc2)OCCCC[C@H](C)Oc2ccc(NS(=O)(=O)c3ccc(Cl)cc3)cc2C1=O | 9.6% |
| O=C(C[C@@H]1CC[C@@H]2[C@H](COC[C@@H](O)CN2C(=O)Nc2ccc(Cl)c(Cl)c2)O1)NCc1ccc(Cl)cc1 | 3.82% |
| C[C@@H]1CN([C@@H](C)CO)C(=O)c2cc(NC(=O)Cc3ccccc3)ccc2O[C@@H](C)CCCCO[C@H]1CN(C)Cc1ccc(C(F)(F)F)cc1 | -10.2% |
| N#C[C@@H]1[C@@H](c2ccc(-c3ccccc3F)cc2)[C@@H](CO)N1C(=O)C1CCC1 | -5.92% |
